Source: PubChem (SRMLSC)
Abs 340nm: compound light absorbance at 340 nm, profiling panel, artefact control, biochemical, MLSMR library, data from PS, PMK, MK assays. compound absorbance at 340 nm, fold over control. fold change at 10 µM. 65,000 tested, under 10 active;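 active means at 10 µM dose, initial 340 nm absorbance at least 2 fold that of control wells; inactive means change under 2 fold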;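 further: initial absorbance extrapolated from kinetic A340 decline of NADH oxidation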
Fluor 339 460: intrinsic fluorescence of library compounds, ex339/em460 – biochemical, MLSMR library, data from DPM-DC assay, artefact control, profiling panel; compound autofluorescence, ex339/em460 nm, NADH buffer; active compounds read high; 1 = no-compound wells, NADH background; AID 709, 2007; fluorescence fold increase at 10 µM; hit rate 5.5% among 65,000;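 active means at 10 µM, mean starting fluorescence two-fold or more over control wells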;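 further: signal is the first read of a kinetic run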
Spn DPM-DC inh: S. pneumoniae DPM-DC inhibitors, primary screen, biochemical, PK/LDH-coupled NADH fluorescence; hit rate 0.49% among 65,000; AID 556, 2006; purified DPM-DC; calls only at 10 µM;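 active means the 320 compounds with the highest percent inhibition in the single-dose primary screen, excluding strongly autofluorescent ones, cut at about 32% in these data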;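 further: kinetic rate of NADH fluorescence loss reporting ADP formed by the decarboxylase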
Spn MK inh: S. pneumoniae MK inhibitors, primary screen, biochemical, PK/LDH-coupled NADH absorbance; purified MK, PK/LDH-coupled NADH absorbance 340 nm; AID 555, 2006; inhibition, % at 10 µM; mevalonate kinase [Streptococcus pneumoniae D39]; hit rate 0.48% among 65,000;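 active means ranked among the strongest by inhibition in the single 10 µM screen, a fixed top-ranked set picked for dose follow-up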
NADH enzymes: inhibitors of PK/LDH coupling enzymes, profiling panel, artefact control, biochemical, MLSMR library; hit rate 0.02% among 65,000; IC50, µM (series often up to 10 µM), without a hit: at the top dose inhibition; coupled PK/LDH NADH assays, four targets; AID 774, 2007;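 active means single-dose screening hits from any of four coupled enzyme assays that gave an IC50 when retested across doses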;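 further: the DPM-DC format reads NADH fluorescence rather than 340 nm absorbance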
PMK inhibit: S. pneumoniae PMK inhibitors, primary screen, biochemical, mevalonate pathway, pilot trial included; phosphomevalonate kinase (Streptococcus pneumoniae D39); purified PMK, PK/LDH-coupled NADH absorbance 340 nm; inhibition, % at 10 µM; hit rate 0.49% among 65,000;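 active means top-ranked compounds by inhibition in the single 10 µM screen, taking a fixed number of the strongest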;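 further: 0% = full reaction with DMSO carrier and 100% = background rate without enzyme reaction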
The depositor's hits bear a star; i = inactive; / = no result shown; + = active, no number. Sampled rows, rich in hits. Any-hit rate of the full collection: about 6.8%.

SMILES | Abs 340nm | Fluor 339 460 | Spn DPM-DC inh | Spn MK inh | NADH enzymes | PMK inhibit
CC(OC(=O)c1cc2sccc2n1C)C(=O)NCc1ccco1 (stereo not given) | 1.03 | 1.1 | i | 0.0 | 3.0% | 8.0
c1ccc(Cn2c(-c3cccs3)nc3nc4ccccc4nc32)cc1 | 1.03 | 3.71* | / | 9.0 | 7.0% | 5.0
Cc1cc(NCCCN2CCOCC2)n2ncc(-c3ccc(Cl)cc3)c2n1 | 1.02 | 3.86* | / | 13.0 | 12.0% | 10.0
COc1nc(-c2ccccc2)ccc1-c1noc(COc2ccccc2)n1 | 1.09 | 2.12* | / | 17.0 | 9.0% | 0.0
COC(=O)c1ccc(COc2ccc(C3C4=C(CCCC4=O)Nc4onc(C)c43)cc2)cc1 (stereo not given) | 1 | 2.38* | i | 0.0 | 5.0% | 9.0
COc1ccc(C(=O)Nn2cc3c(c2-c2ccccc2)c(=O)n(C)c(=O)n3C)cc1 | 1.08 | 1.37 | i | 2.0 | 2.0% | 3.0
FC(F)(F)c1cc(-c2ccco2)nc(-n2cnc3ccccc32)n1 | 1.07 | 2.7* | i | 8.0 | 11.0% | 16.0
CCn1c2c(c3cc(Cl)ccc31)CCCC2=O | 1.04 | 1.79 | i | 4.0 | 8.0% | 4.0
CCOc1nc(-c2ccccc2)ccc1-c1noc(-c2ccco2)n1 | 1.03 | 2.58* | i | 0.0 | 16.0% | 19.0
Cc1ccc(-c2nc3cc(C)ccc3o2)cc1 | 1.06 | 0.87 | i | 1.0 | 4.0% | 0.0
COc1ccc(CN2CCN(C(=O)CN3C(=O)C4C5C=CC(C5)C4C3=O)CC2)c(OC)c1OC (stereo not given) | 0.98 | 1.08 | i | 7.0 | 9.0% | 19.0
Cc1ccc(-c2nc(CN(C)C)cc(CN(C)C)c2O)cc1 | 1.08 | 3.82* | / | 10.0 | 8.0% | 6.0
CCCOc1ccc(C2C(=O)N(C3CCCCC3)CC(=O)N2CCCOCC)cc1OC (stereo not given) | 0.98 | 0.99 | i | 0.0 | 9.0% | 26.0*
CCN(C(=O)c1cc2cc(OC)ccc2oc1=O)c1ccccc1 | 1.05 | 1.35 | i | 7.0 | 7.0% | 10.0
CCOC(=O)N1CCC(NC(=O)c2ccc3c(c2)sc2nc(-c4ccccc4)cn23)CC1 | 0.98 | 2* | i | 12.0 | 8.0% | 11.0
O=C(NC1CCCC1)C1CC(=O)N(C2CCCCCCC2)C1 (stereo not given) | 1.02 | 0.99 | i | 3.0 | 5.0% | 11.0
CC(=O)c1cnc(Nc2nc(C)c3cccc(C)c3n2)nc1C | 1.05 | 1.08 | i | 2.0 | 2.0% | 5.0
COc1ccc2cc(CN(C(=O)Nc3ccccc3)C3CCCC3)c(=O)[nH]c2c1 | 1.05 | 1.12 | i | 5.0 | 7.0% | 16.0
CCN1CCN(C(=O)c2cn(CCOC)c(=O)c3c2c2ccccc2n3C)CC1 | 1.01 | 2.78* | i | 0.0 | 7.0% | 11.0
NC12CC3CC(C1)CC(CO)(C3)O2 | 1 | 1.13 | i | 0.0 | 4.0% | 12.0
CC1=C(C(=O)N2CCOCC2)C(c2ccccc2F)C2=C(CC(C)(C)CC2=O)N1 (stereo not given) | 1.1 | 4.84* | / | 1.0 | 4.0% | 7.0
CCOC(=O)N1CCN(C(=O)c2cnn3c(C)c(Cc4ccc(C)cc4)c(C)nc23)CC1 | 1.03 | 4.13* | / | 3.0 | 9.0% | 15.0
Cc1cc(NC(=O)CSc2nc(-c3cccs3)cc(C(F)(F)F)n2)no1 | 1.1 | 1.25 | i | 0.0 | 6.0% | 15.0
CCSc1nc(-c2cccs2)nc2c1c(=O)n(C)c(=O)n2C | 1.08 | 1.27 | i | 0.0 | 1.0% | 0.0
COc1cc(NC(=O)CN2c3cccc4cccc(c34)S2(=O)=O)cc(OC)c1OC | 1.09 | 2.56* | i | 13.0 | 14.0% | 4.0
CCCc1cc(NCCN2CCOCC2)n2c(nc3ccccc32)c1C#N | 1.02 | 2.34* | / | 12.0 | 11.0% | 9.0
COc1ccccc1N1CCN(CC(=O)c2ccc3ccn(C(C)=O)c3c2)CC1 | 1.07 | 1.33 | i | 3.0 | 2.0% | 0.0
CCN1CCCC1CN(Cc1cc2ccc(C)c(C)c2[nH]c1=O)C(=O)Nc1ccccc1OC (stereo not given) | 1 | 1.24 | i | 1.0 | 4.0% | 12.0
